Inconclusive results are not listed. Where a call stands in place of a potency, no number is given. Values without a mark were called inactive. Calls of active or inactive are those of the source. Calls follow the shape of the dose curve; as a rule, active = well fitted curve in the direction sought with a large enough effect in the repeat runs; inconclusive = weak or mixed curves; inactive = no such curve, though single readings can be large; an effect the other way counts as inactive or inconclusive.
Potency is read from the fitted curve at half-maximal effect.

The nature of one assay: qHTS assay to identify small molecule antagonists of the retinoid acid receptor (RAR) signaling pathway - cell viability counter screen (AID 1159551). Also: nearly all actives have a fitted effect of over 35% in size. The settings on record: C3RL4 cells viability, ATP luminescence (CellTiter-Glo), 6 h; series mostly up to 92.4 µM. A digest of the protocol: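 C3RL4 RARE-luciferase cells, 1,000/well, incubated overnight, then dosed with compound plus 1 uM retinol (final). After 6 hr at 37 C, viability read by CellTiter-Glo ATP luminescence following 30 min at room temperature.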
(In general: qHTS replaces the single test concentration by a dilution series.)
On to `CCC(Cl)C(Cl)C(Cl)CC(Cl)C(Cl)C(C)Cl` (centres undefined), for which the Potency entry is “inactive”.
Same read-out and setting: the value for `CSc1cnc(C)cn1` was “inactive”; that for `COc1cc(-c2ccc(N=C=O)c(OC)c2)ccc1N=C=O` was “inactive”; that for `Oc1c(Cl)cc(Cl)c2cccnc12` was “inactive”.
Regarding `Nc1ccccc1O`, the Potency result was “inactive”.
Still for that read-out and setting: to `O=C1CCCCCN1SSN1CCCCCC1=O` belongs “inactive”; to `C=CC(=O)OCC(CO)(COC(=O)C=C)COC(=O)C=C`, 61.3 µM (active).
Still for that read-out and setting: to `Cc1cc(O)c(Cl)c(C)c1Cl` belongs “inactive”; to `Oc1ccc(N=Nc2ccccc2)cc1`, “inactive”.
On the same count and under the same terms, the value for `O=C(Nc1cccc([N+](=O)[O-])c1)c1cc2ccccc2cc1O` was “inactive”; that for `NNc1nc(-c2ccccc2)cs1` was “inactive”; that for `CN(C/C=C/C#CC(C)(C)C)Cc1cccc2ccccc12` was “inactive”.
As to `CCCCCOc1ccccc1/C(=C\SC)n1ccnc1`, the Potency result was “inactive”.
Still for that read-out and setting: to `C=C(C)C(=O)OCC(O)COc1ccc(C(C)(C)c2ccc(OCC(O)COC(=O)C(=C)C)cc2)cc1` (centres undefined) belongs “inactive”; to `CCCCCCCC/C=C\CCCCCCCCOCCO`, “inactive”.
The same measure, in the same setting: to `Cc1cc2c(cc1C(F)(F)F)N(C(=O)Nc1ccc(Oc3cccnc3C)nc1)CC2` belongs “inactive”; to `CCCCN(CCCC)C(=O)N(CCCC)CCCC`, “inactive”.
Consider `CC(NN)c1ccccc1` (centres undefined), for which the activity change, negative = cytotoxicity is 1.08% [at 19 µM].
With `CCCCCCCCOC(=O)c1ccc(O)cc1`, the Potency entry was “inactive”.
With `CCN(Cc1cccnc1)C(=O)c1cccc(Cl)c1[C@]1(C)C(=O)N(Cc2ccc(OC)cc2OC)c2ccc(Cl)cc21`, the Potency entry is “inactive”.
The same measure, in the same setting: to `COC(=O)c1cc(Cl)ccc1OC` belongs “inactive”; to `C=C(C)C(=O)OCC[N+](C)(C)C`, “inactive”; to `Clc1ccc2cc3ccccc3cc2c1`, “inactive”.

A short description of the next assay: qHTS assay to identify small molecule antagonists of the retinoic acid receptor (RAR) signaling pathway (AID 1159552; also: nearly all actives have a fitted effect of over 50% in size). The conditions noted are these: C3RL4 RARE luciferase reporter, retinol-stimulated, 6 h; series mostly up to 92.4 µM. A digest of the protocol:
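Quantitative HTS in C3RL4 RARE-luciferase reporter cells. Compounds were added with 1 uM (final) retinol; luminescence was read after 6 hr.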
On to `CCC(Cl)C(Cl)C(Cl)CC(Cl)C(Cl)C(C)Cl` (centres undefined), for which the Potency entry is “inactive”.
Regarding `[Cl][Au]([Cl])[Cl]`, the Potency was 30.6 µM (active).
In the case of `CCCCCCCCCOC(=O)c1ccc(O)cc1`, the Potency result was “inactive”.
Same read-out and setting: to `CSc1cnc(C)cn1` belongs “inactive”; to `CC1=NC(C)OC1C` (centres undefined), “inactive”; to `C=CC(=O)OCC(CO)(COCC(COC(=O)C=C)(COC(=O)C=C)COC(=O)C=C)COC(=O)C=C`, 7.6 µM (active).
Still for that read-out and setting: the value for `CN1CCN(CCC(=O)N2c3ccccc3Sc3ccc(C(F)(F)F)cc32)CC1` was 29.8 µM (active).
With `O=C1CCCc2c1cc1ccc3cccc4ccc2c1c34`, the Potency entry is “inactive”.
The same measure, in the same setting: to `COc1cc(-c2ccc(N=C=O)c(OC)c2)ccc1N=C=O` belongs “inactive”; to `Oc1c(Cl)cc(Cl)c2cccnc12`, “inactive”.
Still for that read-out and setting: to `Nc1ccccc1O` belongs “inactive”; to `O=C1CCCCCN1SSN1CCCCCC1=O`, 24.3 µM (active); to `Cc1cc(O)c(Cl)c(C)c1Cl`, “inactive”.
Still for that read-out and setting: the value for `Oc1ccc(N=Nc2ccccc2)cc1` was “inactive”; that for `O=C(Nc1cccc([N+](=O)[O-])c1)c1cc2ccccc2cc1O` was “inactive”.
For the compound `NNc1nc(-c2ccccc2)cs1`, the Potency entry was “inactive”.
Take `CCCCCOc1ccccc1/C(=C\SC)n1ccnc1`: the Potency result was “inactive”.
Same read-out and setting: to `C=C(C)C(=O)OCC(O)COc1ccc(C(C)(C)c2ccc(OCC(O)COC(=O)C(=C)C)cc2)cc1` (centres undefined) belongs “inactive”; to `CC[C@H]1O[C@]2(CC[C@@H]1C)C[C@@H]1C[C@@H](C/C=C(\C)C[C@@H](C)/C=C/C=C3\CO[C@@H]4[C@H](O)C(C)=C[C@@H](C(=O)O1)[C@]34O)O2`, 42.9 µM (active).
On the same count and under the same terms, the value for `Cc1cc2c(cc1C(F)(F)F)N(C(=O)Nc1ccc(Oc3cccnc3C)nc1)CC2` was “inactive”; that for `CC(C)(C)NC(=O)[C@@H]1C[C@@H]2CCCC[C@@H]2CN1C[C@@H](O)[C@H](Cc1ccccc1)NC(=O)[C@H](CC(N)=O)NC(=O)c1ccc2ccccc2n1` was 55.2 µM (active); that for `CCCCN(CCCC)C(=O)N(CCCC)CCCC` was “inactive”.
The same measure, in the same setting: the value for `CCCCCCCCCCCC(=O)NCCCN(C)C` was 54.5 µM (active).
With `CC(NN)c1ccccc1` (centres undefined), the activity, negative = inhibition was 37.3% [at 19 µM].
Consider `CCCCCCCCOC(=O)c1ccc(O)cc1`, for which the Potency result was “inactive”.
Same read-out and setting: to `C=C(C)C(=O)OCC[N+](C)(C)C` belongs “inactive”; to `O=C1c2c(O)ccc(Nc3ccc(CCO)cc3)c2C(=O)c2c([N+](=O)[O-])ccc(O)c21`, “inactive”; to `Clc1ccc2cc3ccccc3cc2c1`, “inactive”.

Another assay is described as follows: qHTS assay to identify small molecule agonists of the retinoic acid receptor (RAR) signaling pathway (AID 1159553). The conditions noted are these: C3RL4 RARE luciferase reporter, agonist, 6 h; series mostly up to 73.3 µM. A digest of the protocol: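 C3RL4 RARE-luciferase cells were seeded at 1,000/well and grown overnight at 37 C, then exposed to compounds for 6 hr at 37 C, 5% CO2. Luciferase reagent was added and luminescence was read after 30 min at room temperature.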
Turning to `CCC(Cl)C(Cl)C(Cl)CC(Cl)C(Cl)C(C)Cl` (centres undefined), the Potency result was “inactive”.
The same measure, in the same setting: the value for `CCCCCCCCCOC(=O)c1ccc(O)cc1` was “inactive”.
Same read-out and setting: the value for `CSc1cnc(C)cn1` was “inactive”; that for `CC1=NC(C)OC1C` (centres undefined) was “inactive”.
The same measure, in the same setting: to `C=CC(=O)OCC(CO)(COCC(COC(=O)C=C)(COC(=O)C=C)COC(=O)C=C)COC(=O)C=C` belongs 0.957 µM (active); to `COc1cc(-c2ccc(N=C=O)c(OC)c2)ccc1N=C=O`, “inactive”.
For the compound `Oc1ccc(N=Nc2ccccc2)cc1`, the Potency was 2.47 µM (active).
On the same count and under the same terms, to `O=C(Nc1cccc([N+](=O)[O-])c1)c1cc2ccccc2cc1O` belongs 0.969 µM (active); to `NNc1nc(-c2ccccc2)cs1`, 70.5 µM (active); to `CN(C/C=C/C#CC(C)(C)C)Cc1cccc2ccccc12`, “inactive”.
Still for that read-out and setting: to `CCCCCOc1ccccc1/C(=C\SC)n1ccnc1` belongs 33.5 µM (active).
In the case of `Cc1cc2c(cc1C(F)(F)F)N(C(=O)Nc1ccc(Oc3cccnc3C)nc1)CC2`, the Potency entry was “inactive”.
Still for that read-out and setting: the value for `CCCCN(CCCC)C(=O)N(CCCC)CCCC` was “inactive”; that for `CC(NN)c1ccccc1` (centres undefined) was “inactive”; that for `CCCCCCCCOC(=O)c1ccc(O)cc1` was “inactive”.
Still for that read-out and setting: to `N/C(=N\N=C\c1ccc(Cl)cc1)N/N=C/c1ccc(Cl)cc1` belongs “inactive”; to `C=C(C)C(=O)OCC[N+](C)(C)C`, “inactive”; to `CC(C)(C)C1CCC(CC2=C(O)c3ccccc3C(=O)C2=O)CC1` (centres undefined), “inactive”.

These data come from PubChem BioAssay (Tox21).
